Laboratory results: PubChem BioAssay AID1347136 (National Center for Advancing Translational Sciences (NCATS), 2019)
The other results are listed elsewhere or left out. Inconclusive results are not listed. Activity calls are given as the source filed them. Calls come from the whole dose curve; as a rule, active = well fitted inhibition curve with a large enough effect; inconclusive = small, poorly fitted or top-dose-only effect; inactive = no such curve, though single readings can be large or run the other way.

Test: qHTS of pediatric cancer cell lines to identify multiple opportunities for drug repurposing: Orthogonal 3D viability screen for SJ-GBM2 cells
Details: SJ-GBM2 3D spheroid viability, PI/Hoechst imaging, 72 h
Description: Drug repurposing or repositioning has been offered as a strategy for drug development in oncology programs. This approach has special potential for childhood cancers and other rare or orphan diseases, where the expected return on new drug development has been a disincentive to pharmaceuticals. […] In this project we exploit the poly-pharmacology of drugs to discover new indications via phenotypic screening of a panel of 19 well-characterized cell lines derived from solid tumors seen in children and adolescents. The goal is to identify approved drugs with previously unrecognized anticancer properties that has the potential to reveal new mechanisms and biological processes involved in carcinogenesis or drug resistance. We employed a titration-based paradigm (quantitative high-throughput screening or qHTS), where all compounds were tested at multiple concentrations for their effect on cell viability. Concentration-response curves (CRCs) were derived directly from the primary screen, and both potency and efficacy values were used to identify compounds with robust bioactivity profiles. […] These two assays will be used to validate active compounds and assess the correlation of compound's potency in 2D vs 3D cultures on selected cell lines. Assay Submitter: Nathalia J. Martinez, National Center for Advancing Translational Sciences, National Institutes of Health, Rockville, MD, USA; email: natalia.martinez@nih.gov Shen, M et al. Quantitative high-throughput phenotypic screening of pediatric cancer cell lines identifies multiple opportunities for drug repurposing. Oncotarget 2017 Dec 19;9(4):4758-4772. PMID 29435139.
The cells were obtained from University of North Carolina (UNC), Pediatric Preclinical Testing Program (PPT), and Coriell Institute (CI). qHTS viability in 3D culture: Cells were assayed in phenol red-free growth media at a density of 1,000 cells/well, with the exception of Daoy, and SH-N-SH which were assayed at 1,500 cells/ well. Thirty muL of cells were dispensed into 384-well, ULA, round bottom plates (Corning) using a Multidrop dispenser. Plates were spun down at 1,000 rpm for 1 min and incubated at 37 degrees C, 5% CO2, under a humidified atmosphere for either 24 (Daoy) or 48 hours (all other cell lines) to allow spheroid formation. Ninety-two nanoliter of compounds and controls (neutral control DMSO or positive control bortezomib at final concentrations of 0.5 µM) were subsequently transferred via GNF Pintool. Plates were sealed using a breathable seal (Diversified Biotech, Dedham, MA) and incubated for 72 hours at 37 degrees C. Spheroid viability was first determined by high-content imaging using Hoechst 33342 and Propidium Iodide (PI, ThermoFisher Scientific), followed by addition of CellTiter-Glo 3D (Promega). Specifically, 3 µL/well of PBS containing a 1:500 dilution of both dyes was dispensed using Multidrop. Dyes were incubated for 1 hour before imaging using the Celigo Image Cytometer. Then, 20 µl of CellTiter-Glo 3D were added per well. Plates were incubated for 30 min at RT on a VWR microplate shaker (300 rpm) and analyzed for luminescence intensity using a ViewLux High-throughput CCD imager equipped with clear filters. Image analysis was done using the Celigo Tumorsphere 1+2+3 application software as previously described. Briefly, spheroids were first identified using bright-field image segmentation, and then the fluorescent intensities of PI and Hoechst 3342 were obtained using red (EX: 531/40 nm, EM: 629/53 nm) and blue (EX: 377/50 nm, EM: 470/22 nm) filters, respectively. The data were exported to Excel, and the average fluorescent intensities were used to calculate the ratio of PI over Hoechst, which was used to quantify viability. Percent activity based on neutral and positive control bortezomib was derived.
For CC[C@]1(O)C[C@@H]2CN(CCc3c([nH]c4ccccc34)[C@@](C(=O)OC)(c3cc4c(cc3OC)N(C)[C@H]3[C@@](O)(C(=O)OC)[C@H](OC(C)=O)[C@]5(CC)C=CCN6CC[C@]43[C@@H]65)C2)C1, the Potency was 40.6 nM (active).
For CC1(C)O[C@@H]2C[C@@H]3[C@H]4C[C@@H](F)C5=CC(=O)C=C[C@]5(C)[C@@]4(F)[C@@H](O)C[C@]3(C)[C@]2(C(=O)CO)O1, the Potency was 574 nM (active).
In the case of CC[C@H]1CN2CCc3cc(OC)c(OC)cc3[C@@H]2C[C@@H]1C[C@H]1NCCc2cc(OC)c(OC)cc21, the Potency is reported as 72.2 nM (active).
In the case of COC(=O)Nc1nc2ccc(Sc3ccccc3)cc2[nH]1, the Potency is reported as 574 nM (active).
In the case of CC(NCc1ccc2c(c1)nc(NC(=O)c1ccc(-c3cn[nH]c3)s1)n2CC(C)(C)O)C(C)(C)C (stereo unspecified), the Potency is reported as 162 nM (active).
In the case of COc1c(C)c2c(c(O)c1C/C=C(\C)CCC(=O)O)C(=O)OC2, the Potency is reported as 722 nM (active).
